Laboratory results from PubChem BioAssay AID2313 (Broad Institute, 2010).
Out of some 22,000 compounds screened, about 460 (2.1%) were called active. About 2% were inconclusive and are not listed.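 Rule for the calls: active = mean inhibition across valid replicates above about 65% (limit read from the data); inconclusive = mean under the limit, yet half or more replicates past it; inactive = the rest.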 For the sample, actives were picked, then their nearest neighbours and some compounds at random.

Test: Hedgehog pathway signaling inhibitors, primary screen, luminescence, Shh-LIGHT2 cells, Gli-luciferase (AID 2313);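 note: pathway switched on by Shh-conditioned medium diluted 1 in 25 in low serum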
Conditions: Shh-LIGHT2 Gli-luciferase reporter, 30 h; stronger effect = higher value

inhibition, active:
O=C1C=C(SCC(=O)c2ccccc2)SC(c2ccc(Cl)cc2)C1 (centres undefined) 82.7%
Cc1ccc(S(=O)(=O)N(C)C[C@@H]2Oc3c(NC(=O)C4CC4)cccc3C(=O)N([C@H](C)CO)C[C@@H]2C)cc1 115%

inhibition, inactive:
C[C@@H]1CN([C@H](C)CO)C(=O)Cc2cc(N(C)C)ccc2O[C@H]1CN(C)S(C)(=O)=O -5.86%
COc1ccc(CN2C(=O)CC(Cc3ccc(C)cc3)C2=O)cc1OC (centres undefined) 4.43%
C[C@@H]1CN([C@H](C)CO)C(=O)Cc2cc(NC(=O)Nc3ccc(C(F)(F)F)cc3)ccc2O[C@H]1CN(C)Cc1ccc(-c2ccccc2)cc1 -14%
COc1ccc(NC(=O)N(C)C[C@@H]2Oc3c(NC(=O)Nc4cccc5ccccc45)cccc3C(=O)N([C@@H](C)CO)C[C@H]2C)cc1 3.07%
Cc1ccc(S(=O)(=O)N(C)C[C@@H]2Oc3c(NC(=O)Nc4c(C)noc4C)cccc3C(=O)N([C@@H](C)CO)C[C@@H]2C)cc1 -32.7%
CC(C)NC(=O)N(C)C[C@@H]1Oc2ccc(N(C)C)cc2C(=O)N([C@@H](C)CO)C[C@H]1C -15.2%
COc1ccc(S(=O)(=O)N(C)C[C@@H]2Oc3ccc(NC(=O)CCN4CCOCC4)cc3CC(=O)N([C@@H](C)CO)C[C@@H]2C)cc1 12.6%
Cc1noc(C)c1NC(=O)Nc1cccc2c1O[C@H](CN(C)S(C)(=O)=O)[C@H](C)CN([C@H](C)CO)C2=O -13.4%
C[C@H](CO)N1C[C@H](C)[C@H](CN(C)CC2CCCCC2)Oc2ccc(NC(=O)C3CCCCC3)cc2C1=O 21.2%
O=C(NCCN1CCCCC1)Nc1cccc2ccccc12 48.1%
Cc1ccc(S(=O)(=O)Nc2ccc3c(c2)C(=O)N([C@@H](C)CO)C[C@H](C)[C@@H](CN(C)CC2CC2)O3)cc1 11.4%
C[C@@H]1CN([C@H](C)CO)C(=O)c2cccc(NC(=O)c3nc4ccccc4s3)c2O[C@H]1CN(C)S(=O)(=O)c1ccc(Cl)cc1 11%
C[C@@H]1CN([C@H](C)CO)C(=O)c2cccc(NS(=O)(=O)c3ccc(F)cc3)c2O[C@H]1CN(C)Cc1ccc(Oc2ccccc2)cc1 23.1%
C[C@H]1CN([C@@H](C)CO)C(=O)Cc2cc(NC(=O)C3CC3)ccc2O[C@H]1CN(C)C(=O)Nc1ccc(C(F)(F)F)cc1 -16.6%
C[C@H]1CN([C@@H](C)CO)C(=O)Cc2cc(NS(=O)(=O)c3cccs3)ccc2O[C@H]1CN(C)Cc1ccncc1 -17.7%
Cc1ccc(S(=O)(=O)Nc2cccc3c2O[C@@H](CN(C)S(=O)(=O)c2ccc(C)cc2)[C@H](C)CN([C@@H](C)CO)C3=O)cc1 -18.7%
Cc1cc(=O)oc2cc(OCc3cccc(F)c3)ccc12 -75.4%
O=C(O)c1ccc(NS(=O)(=O)c2ccc3c4c(cccc24)C(=O)N3)cc1 -9.19%
COc1ccc(S(=O)(=O)N(C)C[C@H]2Oc3c(NC(=O)Nc4ccc5c(c4)OCO5)cccc3C(=O)N([C@H](C)CO)C[C@@H]2C)cc1 18.1%
C[C@@H]1CN([C@@H](C)CO)C(=O)c2cc(NC(=O)c3ccncc3)ccc2O[C@@H]1CN(C)Cc1ccncc1 9.73%
C[C@H](CO)N1C[C@H](C)[C@H](CN(C)S(=O)(=O)c2ccccc2)Oc2c(NC(=O)Nc3ccccc3)cccc2C1=O 14.8%
O=C(Nc1ccccc1)Nc1cc(C2CC2)nn1-c1ccccc1 -37.7%
C[C@@H]1CN([C@H](C)CO)C(=O)c2cccc(NC(=O)Nc3cccc4ccccc34)c2O[C@@H]1CN(C)Cc1ccccc1 0.787%
C[C@@H]1CN([C@H](C)CO)C(=O)Cc2cc(NC(=O)Cn3cnnn3)ccc2O[C@H]1CN(C)CC1CCCCC1 -28.8%
C[C@H](CO)N1C[C@H](C)[C@@H](CN(C)C(=O)Nc2ccc3c(c2)OCO3)Oc2c(cccc2N(C)C)C1=O -27%
C[C@H]1CN([C@@H](C)CO)C(=O)Cc2cc(NS(=O)(=O)c3cn(C)cn3)ccc2O[C@H]1CN(C)C(=O)Nc1ccc(F)cc1 6.67%
Cc1ccc(NC(=O)CC(=O)Nc2ccc(C)cc2)cc1 -21.5%
COc1ccc(NC(=O)Nc2cccc3c2O[C@H](CN(C)C(=O)Nc2cccc4ccccc24)[C@H](C)CN([C@H](C)CO)C3=O)cc1 -19.9%
O=C(CCCCn1cnc2ccccc21)c1ccccc1 -10.1%
C[C@@H]1CN([C@H](C)CO)C(=O)c2cccc(NS(=O)(=O)c3cn(C)cn3)c2O[C@H]1CN(C)Cc1ccc(C(=O)O)cc1 24.8%
COc1ccc(S(=O)(=O)Nc2cccc3c2O[C@@H](CN(C)C(=O)Nc2ccccc2)[C@@H](C)CN([C@H](C)CO)C3=O)cc1 2.98%
COc1ccc(S(=O)(=O)Nc2cccc3c2O[C@@H](CN(C)S(=O)(=O)c2ccccc2)[C@@H](C)CN([C@@H](C)CO)C3=O)cc1 -0.37%
COc1ccc(S(=O)(=O)Nc2cccc3c2O[C@@H](CN(C)S(=O)(=O)c2c(C)noc2C)[C@@H](C)CN([C@H](C)CO)C3=O)cc1 24.8%
CCCN(C)C[C@@H]1OCCCC[C@@H](C)Oc2ccc(NS(=O)(=O)c3c(C)noc3C)cc2C(=O)N([C@H](C)CO)C[C@@H]1C 35.2%
Cc1noc(C)c1NC(=O)Nc1ccc2c(c1)C(=O)N([C@@H](C)CO)C[C@H](C)[C@H](CN(C)S(=O)(=O)c1ccc(Cl)cc1)O2 -26.2%
C[C@@H]1CN([C@@H](C)CO)C(=O)c2cccc(NC(=O)Nc3ccc(F)cc3)c2O[C@H]1CN(C)Cc1ccc(-c2ccccc2)cc1 2.55%
O=C1C2CC3CC1CC(C(=O)O)(C3)C2 -15.4%
C[C@@H]1CN([C@H](C)CO)C(=O)c2cc(NC(=O)CCN3CCOCC3)ccc2O[C@H]1CN(C)Cc1ccc(Oc2ccccc2)cc1 -15%
C=C1C(=O)O[C@H]2C3=C(C)C[C@H](OC(C)=O)C[C@]3(C)CC[C@@H]12 -2.37%
CCC/C=C/C=C/C1CC(O)C(O)C1C(=O)O (centres undefined) -18%
C[C@H](CO)N1C[C@H](C)[C@@H](CN(C)Cc2ccc(Cl)c(Cl)c2)Oc2c(NC(=O)Nc3ccccc3)cccc2C1=O -0.821%
C[C@@H]1CCCCO[C@H](CN(C)C(=O)Nc2cccc3ccccc23)[C@@H](C)CN([C@H](C)CO)C(=O)c2cc(NC(=O)Nc3ccc4c(c3)OCO4)ccc2O1 -3.94%
